# Results from PubChem BioAssay (EPA / NIEHS).
# Records with an inconclusive call do not appear. The source made the active and inactive calls. How the source made its calls: active means hit-call score of the fitted dose curve at least 0.9, where 1 is the maximum; inconclusive means response in the unintended direction; inactive means score below 0.9.
# Target: human Acid Phosphatase 1 (ACP1), ACP1 (gene 52) (UniProt P24666)
# Assay: NVS_ENZ_hACP1: NovaScreen (NVS) Enzymatic Assay for human Acid Phosphatase 1 (ACP1) (AID 2283136)
# Summary of the method: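 Recombinant enzyme expressed in Sf9 cells, tested cell-free; activity read by fluorescence with electrophoretic mobility shift separation of substrate and product, 1.5 h after dosing. Primary screen in duplicate at 25 uM, actives then run in concentration series; loss of signal versus DMSO.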
# human Acid Phosphatase 1 (ACP1), ACP1 (gene 52), sequence (P24666 whole entry, looked up): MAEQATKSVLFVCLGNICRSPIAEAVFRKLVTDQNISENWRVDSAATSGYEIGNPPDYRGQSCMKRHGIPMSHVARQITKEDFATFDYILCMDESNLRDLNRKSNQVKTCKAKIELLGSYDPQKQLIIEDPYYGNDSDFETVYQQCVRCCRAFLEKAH
row,Compound,outcome
1,CCOC(=O)C(C)(C)Oc1ccc(Cl)cc1,inactive
2,CCCc1cc(=O)[nH]c(=S)[nH]1,inactive
3,O=C(O)Cc1ccccc1Nc1c(Cl)cccc1Cl,inactive
4,Cc1ccc2ncccc2c1,inactive
5,FC(F)(F)C(F)(F)C(F)(F)C(F)(F)C(F)(F)C(F)(F)CCI,inactive
6,NCCO,inactive

# Target: human Caspase 5 (CASP5), CASP5 (gene 838) (UniProt P51878)
# Assay: NVS_ENZ_hCASP5: NovaScreen (NVS) Enzymatic Assay for human Caspase 5 (CASP5) (AID 2283137)
# Summary of the method: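 Recombinant human caspase 5 expressed in E. coli, fluorogenic substrate, fluorescence read 2 h after dosing. Single-point 25 uM duplicate screen, then concentration-response to maximum 50 uM for actives; DMSO baseline.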
# human Caspase 5 (CASP5), CASP5 (gene 838), sequence (P51878 whole entry, looked up): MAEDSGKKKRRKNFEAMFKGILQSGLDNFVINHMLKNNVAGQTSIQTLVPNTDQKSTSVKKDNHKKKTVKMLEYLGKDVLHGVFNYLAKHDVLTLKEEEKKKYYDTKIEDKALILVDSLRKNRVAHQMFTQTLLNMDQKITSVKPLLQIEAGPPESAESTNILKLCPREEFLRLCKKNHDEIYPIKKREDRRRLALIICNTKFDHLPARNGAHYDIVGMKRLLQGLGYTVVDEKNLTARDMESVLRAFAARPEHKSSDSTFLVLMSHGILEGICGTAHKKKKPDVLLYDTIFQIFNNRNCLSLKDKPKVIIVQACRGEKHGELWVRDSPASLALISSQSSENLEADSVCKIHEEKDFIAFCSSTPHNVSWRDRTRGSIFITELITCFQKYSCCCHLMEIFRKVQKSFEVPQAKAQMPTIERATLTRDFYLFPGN
Compound,AC50,outcome
CCCCCCCCCCCCCCCCCC(=O)O,0.719 µM (active),
CCCCC(CC)COC(=O)CC(C(=O)OCC(CC)CCCC)S(=O)(=O)O (centres undefined),15.2 µM (active),
COc1cc(S(=O)(=O)O)c(C)cc1N=Nc1c(O)ccc2cc(S(=O)(=O)O)ccc12,19.9 µM (active),
CC1(C)CC(N=C=O)CC(C)(CN=C=O)C1 (centres undefined),,inactive
CC1=C(/C=C/C(C)=C/C=C/C(C)=C/CO)C(C)(C)CCC1,39.9 µM (active),
COc1cc(-c2nc(NC(=O)c3cc4cc(C)cc(C)c4n3CC(=O)O)sc2CCC2CCCCC2)c(OC)cc1Cl,0.91 µM (active),
Cc1c(C(=O)O)c(O)cc2c1C(=O)c1c(O)c([C@@H]3O[C@H](CO)[C@@H](O)[C@H](O)[C@H]3O)c(O)c(O)c1C2=O,,inactive
CCc1c(C(=O)NN2CCCCC2)nn(-c2ccc(Cl)cc2Cl)c1-c1ccc(Br)cc1,,inactive
Cc1ccc2ncccc2c1,,inactive
COc1ccc(C)cc1N,,inactive

# Target: human Beta-secretase (BACE), BACE1 (gene 23621) (UniProt P56817)
# Assay: NVS_ENZ_hBACE: NovaScreen (NVS) Enzymatic Assay for human Beta-secretase (BACE) (AID 2283140);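 further: hits are inhibitors that reduce fluorescent substrate signal versus DMSO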
# Summary of the method: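 Cell-free assay of recombinant Sf9-expressed human BACE with fluorescent substrate, read by fluorescence intensity after 1 h. Primary screen in duplicate at 25 uM; actives then run in concentration series; loss of signal relative to DMSO.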
# human Beta-secretase (BACE), BACE1 (gene 23621), sequence (P56817 whole entry, looked up): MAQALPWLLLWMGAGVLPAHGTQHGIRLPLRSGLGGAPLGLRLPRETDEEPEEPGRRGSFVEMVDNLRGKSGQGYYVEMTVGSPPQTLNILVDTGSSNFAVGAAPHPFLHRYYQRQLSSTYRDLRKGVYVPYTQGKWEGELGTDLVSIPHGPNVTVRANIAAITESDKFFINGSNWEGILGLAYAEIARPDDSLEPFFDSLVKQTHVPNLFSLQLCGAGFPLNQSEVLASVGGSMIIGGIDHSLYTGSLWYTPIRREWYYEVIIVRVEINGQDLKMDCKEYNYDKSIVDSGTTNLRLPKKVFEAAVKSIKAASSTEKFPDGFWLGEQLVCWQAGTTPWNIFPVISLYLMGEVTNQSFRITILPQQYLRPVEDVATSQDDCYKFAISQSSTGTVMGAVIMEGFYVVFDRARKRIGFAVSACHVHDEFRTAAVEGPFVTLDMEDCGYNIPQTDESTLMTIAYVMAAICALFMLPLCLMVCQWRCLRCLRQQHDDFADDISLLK
Compound,AC50,outcome
CCCCC(CC)COC(=O)CC(C(=O)OCC(CC)CCCC)S(=O)(=O)O (centres undefined),1.35 µM (active),
CCOC(=O)C(C)(C)Oc1ccc(Cl)cc1,,inactive
Cc1ccc2ncccc2c1,,inactive

# Target: human AKT serine/threonine Kinase 2 (AKT2), AKT2 (gene 208) (UniProt P31751)
# Assay: NVS_ENZ_hAKT2: NovaScreen (NVS) Enzymatic Assay for human AKT serine/threonine Kinase 2 (AKT2) (AID 2283141)
# Summary of the method: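 Cell-free fluorescence/electrophoretic mobility shift readout of recombinant human AKT2 activity, 1 h after chemical dosing. Duplicate primary screen at 25 uM, then singleton concentration-response up to 50 uM; loss of signal versus DMSO baseline.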
# human AKT serine/threonine Kinase 2 (AKT2), AKT2 (gene 208), sequence (P31751 whole entry, looked up): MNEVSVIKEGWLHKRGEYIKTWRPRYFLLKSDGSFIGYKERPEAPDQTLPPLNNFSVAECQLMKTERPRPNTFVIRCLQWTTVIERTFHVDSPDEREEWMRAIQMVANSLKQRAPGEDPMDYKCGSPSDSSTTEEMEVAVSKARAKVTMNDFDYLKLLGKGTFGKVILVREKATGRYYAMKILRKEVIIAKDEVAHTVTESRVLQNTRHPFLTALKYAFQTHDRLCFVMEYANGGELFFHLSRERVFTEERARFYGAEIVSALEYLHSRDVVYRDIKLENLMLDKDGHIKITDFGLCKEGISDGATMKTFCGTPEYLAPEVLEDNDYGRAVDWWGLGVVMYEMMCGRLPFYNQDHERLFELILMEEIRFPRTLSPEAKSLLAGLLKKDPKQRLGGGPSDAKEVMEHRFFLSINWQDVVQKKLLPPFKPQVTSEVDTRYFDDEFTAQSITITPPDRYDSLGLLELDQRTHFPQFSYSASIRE
Compound,outcome,AC50
CCOC(=O)CCC(=O)OCC,inactive,
CC1(C)CC(N=C=O)CC(C)(CN=C=O)C1 (centres undefined),,6.21 µM (active)
CC1=C(/C=C/C(C)=C/C=C/C(C)=C/CO)C(C)(C)CCC1,inactive,
Cc1ccc2ncccc2c1,inactive,

# Target: human Caspase 8 (CASP8), CASP8 (gene 841) (UniProt Q14790)
# Assay: NVS_ENZ_hCASP8: NovaScreen (NVS) Enzymatic Assay for human Caspase 8 (CASP8) (AID 2283146)
# Summary of the method: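 E. coli-expressed enzyme was used in a cell-free fluorogenic substrate assay read 1 h after dosing. Loss of signal was scored relative to DMSO, and the primary screen was run in duplicate at 25 uM.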
# human Caspase 8 (CASP8), CASP8 (gene 841), sequence (Q14790 whole entry, looked up): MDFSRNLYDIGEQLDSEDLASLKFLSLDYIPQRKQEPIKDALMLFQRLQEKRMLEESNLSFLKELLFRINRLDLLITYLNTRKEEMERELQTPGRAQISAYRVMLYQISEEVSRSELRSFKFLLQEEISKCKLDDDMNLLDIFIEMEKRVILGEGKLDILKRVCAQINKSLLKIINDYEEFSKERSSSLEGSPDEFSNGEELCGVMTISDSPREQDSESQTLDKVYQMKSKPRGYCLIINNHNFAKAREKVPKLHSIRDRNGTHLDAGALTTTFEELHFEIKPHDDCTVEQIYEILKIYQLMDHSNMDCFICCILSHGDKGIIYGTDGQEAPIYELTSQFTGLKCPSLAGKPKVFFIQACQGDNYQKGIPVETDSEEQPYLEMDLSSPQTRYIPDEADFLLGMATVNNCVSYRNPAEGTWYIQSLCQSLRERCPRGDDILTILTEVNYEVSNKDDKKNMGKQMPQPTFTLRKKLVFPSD
Compound,outcome,AC50
CC1(C)CC(N=C=O)CC(C)(CN=C=O)C1 (centres undefined),inactive,
O=C(O)Cc1ccccc1Nc1c(Cl)cccc1Cl,,12.3 µM (active)
FC(F)(F)C(F)(F)C(F)(F)C(F)(F)C(F)(F)C(F)(F)CCI,inactive,

# Target: human Casein Kinase 1-delta (CK1D), CSNK1D (gene 1453) (UniProt P48730)
# Assay: NVS_ENZ_hCK1D: NovaScreen (NVS) Enzymatic Assay for human Casein Kinase 1-delta (CK1D) (AID 2283148)
# Summary of the method: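 Recombinant human CK1-delta, cell-free; fluorescent substrate with electrophoretic mobility-shift separation of product, read 1 h after dosing. Single 25 uM duplicate screen, then concentration-response up to 50 uM; loss of signal vs DMSO.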
# human Casein Kinase 1-delta (CK1D), CSNK1D (gene 1453), sequence (P48730 whole entry, looked up): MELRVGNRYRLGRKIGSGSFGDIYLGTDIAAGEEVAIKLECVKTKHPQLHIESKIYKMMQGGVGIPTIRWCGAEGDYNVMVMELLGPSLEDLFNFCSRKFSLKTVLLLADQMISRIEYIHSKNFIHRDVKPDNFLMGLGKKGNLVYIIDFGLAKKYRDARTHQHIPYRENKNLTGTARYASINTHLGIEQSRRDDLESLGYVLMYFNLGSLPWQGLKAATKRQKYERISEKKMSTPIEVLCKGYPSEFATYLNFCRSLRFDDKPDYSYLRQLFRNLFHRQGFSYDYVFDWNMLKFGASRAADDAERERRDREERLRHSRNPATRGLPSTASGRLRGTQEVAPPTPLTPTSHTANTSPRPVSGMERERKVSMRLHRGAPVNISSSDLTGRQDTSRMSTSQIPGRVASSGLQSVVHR
Compound,outcome,AC50
CC1=C(/C=C/C(C)=C/C=C/C(C)=C/CO)C(C)(C)CCC1,inactive,
Cc1ccc2ncccc2c1,,4.96 µM (active)
NCCO,inactive,
